# Measurements: PubChem BioAssay AID504848 (National Center for Advancing Translational Sciences (NCATS), 2011)
# Among all 2,300 compounds or so, about 1,400 (61%) were called active. About 29% were inconclusive and are not listed. Calls come from the whole dose curve; as a rule, active = well fitted inhibition curve with a large enough effect; inconclusive = small, poorly fitted or top-dose-only effect, or effect the other way; inactive = no such curve, though single readings can be large or run the other way. The set was probably picked from earlier hits. The list shows a part of the results.
# Assay: Confirmation screen for delayed death inhibitors of the malarial parasite plastid, 96 hour incubation; note: nearly all actives have a fitted effect of over 60% in size
# Details: P. falciparum luciferase growth in erythrocytes; series mostly up to 28.7 µM
# In short: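 Erythrocytes infected with luciferase-expressing P. falciparum (2% hematocrit, 0.1% parasitemia final) in RPMI 1640 with 0.5% Albumax, exposed to compounds 96 h at 37 C, 5% CO2. Growth inhibition read as decreased luciferase luminescence.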
# Potency is the fitted concentration of half-maximal effect.
row,SMILES,Potency
1,CCc1ccc(/C=C2\SC(=S)N(CCCC(=O)Nc3ccccc3C(=O)O)C2=O)cc1,15.8 µM (active)
2,CC(Oc1cccc(Cl)c1)C(=O)Nc1cc(S(=O)(=O)N2CCOCC2)ccc1N1CCCCC1 (stereo not given),3.98 µM (active)
3,CC(C)NC(=O)c1onc(CSc2cccc3ccccc23)c1C(=O)O,inactive
4,COc1cc2cc(CN(Cc3cccs3)C(=S)Nc3ccc(C)cc3)c(=O)[nH]c2cc1OC,10 µM (active)
5,CCCn1c(=NC(=O)CCS(=O)(=O)c2ccccc2)sc2cc(S(N)(=O)=O)ccc21,12.6 µM (active)
6,C(=C\c1nc(N2CCCCCC2)c2ccccc2n1)/c1ccccc1,6.31 µM (active)
7,CCN(CC)CCNC(=O)c1ccc(NC(=O)c2ccccc2-c2ccc(C(F)(F)F)cc2)cc1,11.2 µM (active)
8,Cc1ccccc1C1c2[nH]c3ccccc3c2CCN1Cc1cccn1-c1ncccn1 (stereo not given),14.1 µM (active)
9,COc1ccc(C(=O)NC2CC2)cc1OC1CCN(C/C=C/c2ccccc2)CC1,2.24 µM (active)
10,CC[C@]1([C@H]2O[C@@H]([C@@H]3O[C@](O)(CO)[C@@H](C)C[C@H]3C)C[C@H]2C)CC[C@@H]([C@]2(C)CC[C@@]3(C[C@@H](O)[C@@H](C)[C@@H]([C@H](C)[C@H](OC)[C@H](C)C(=O)O)O3)O2)O1,0.112 µM (active)
11,CCC(=O)OC1C(N(C)C)CC(C)O[C@H]1O[C@H]1[C@H](C)[C@@H](O[C@H]2CC(OC)[C@@H](O)C(C)O2)[C@H](C)C(=O)O[C@@H](CC)[C@](C)(O)[C@@H](O)[C@H](C)C(=O)[C@@H](C)C[C@]1(C)O (stereo not given in full),10 µM (active)
12,CCOC(=O)c1c(NC(=O)CSc2c[nH]c3ccccc23)sc2c1CCCC2,12.6 µM (active)
13,O=C(COc1cc2oc(=O)c3c(c2cc1Cl)CCC3)NCC(O)c1ccccc1 (stereo not given),8.91 µM (active)
14,Cc1c(-c2ccccc2)nc2ccccc2c1C(=O)Nc1ccncc1,0.178 µM (active)
15,Cc1ccc(-n2ncc3c2CC(C)(C)CC3NC(=O)c2c(C)noc2C)cc1 (stereo not given),12.6 µM (active)
16,C/C(CC(=O)NC1CCCCC1)=N\NC(=O)COc1ccc(C)cc1Br,15.8 µM (active)
17,COc1cnc(-c2ccccn2)nc1N(C)c1ccccc1,2 µM (active)
18,Nc1cc[n+](CC(=O)c2ccc3c(c2)OCCO3)cc1,4.47 µM (active)
19,Cc1c(O)ccc(C(=O)CN2CCN(Cc3ccc4c(c3)OCO4)CC2)c1O,5.01 µM (active)
20,C=CCN=c1scc(-c2ccc(F)cc2)n1/N=C/c1ccccn1,3.98 µM (active)
21,C=CCn1c(SCc2cc(=O)n3cc(C)ccc3n2)nnc1-c1ccc(F)cc1,8.91 µM (active)
22,CS(=O)(=O)c1ccc(-c2nnc(NC(=O)c3ccc(S(=O)(=O)N4CCCC4)cc3)o2)cc1,15.8 µM (active)

row,SMILES,Potency
1,CCN(CC)C(=O)C1CCCN(C(=O)c2cc(COc3ccc4ncccc4c3)on2)C1 (stereo not given),11.2 µM (active)
2,CC(=O)c1cccc(Oc2cc(NN3CCCCC3)c([N+](=O)[O-])cc2[N+](=O)[O-])c1,11.2 µM (active)
3,CCOC(=O)N1CCN(C(=O)c2ccc(Cl)c(S(=O)(=O)N3CCCC3)c2)CC1,12.6 µM (active)
4,CCc1ccc(NC(=O)CN(c2cc(C)cc(C)c2)S(=O)(=O)c2c(C)[nH]c(=O)[nH]c2=O)cc1,12.6 µM (active)
5,O=C(O)c1ccccc1Nc1ccc([N+](=O)[O-])cc1,inactive
6,CSc1cccc(CN2CCC(Oc3cccc(C(=O)N4CCCC4)c3)CC2)c1,12.6 µM (active)
7,Cc1ccc(-c2cc(C(=O)N/N=C/C=C/c3ccco3)c3ccccc3n2)cc1C,14.1 µM (active)
8,CCn1c(/C=C/N(C(C)=O)c2ccccc2)[n+](CC)c2ccc(Cl)cc21,1 µM (active)
9,CSCCn1c(C(C)(C)C)cc(C(=O)O)c1C,inactive
10,C=C1C(=O)O[C@@H]2C[C@@H](C)[C@@H]3C=CC(=O)[C@@]3(C)[C@@H](OC(C)=O)[C@H]12,1.41 µM (active)
11,COc1cc(/C=C2\CC(C(C)(C)C)C/C(=C\c3cc(OC)c(OC)c(OC)c3)C2=O)cc(OC)c1OC (stereo not given),3.16 µM (active)
12,OC(c1cc(C(F)(F)F)nc2c(C(F)(F)F)cccc12)C1CCCCN1 (stereo not given),0.0501 µM (active)
13,CSC1=NC(C)(C)C=C(/C=C/c2ccc(Cl)cc2Cl)N1,1.78 µM (active)
14,C=C1C(=O)O[C@@H]2[C@H]1CC[C@H](C)[C@]1(O)CCC(=O)[C@@]21C,7.08 µM (active)
15,CC(C)C[C@H](NC(=O)c1nc[nH]c1C(=O)N(C)Cc1ccccc1)C(=O)OC(C)(C)C,10 µM (active)
16,CC(C)c1cc(NC(=O)CCl)on1,7.08 µM (active)
17,CC(C)C1C(=O)CC(c2ccccc2)NC1c1ccccc1 (stereo not given),15.8 µM (active)
18,COC(=O)C(NC(=O)c1ccccc1C)(Nc1ncc(S(=O)(=O)c2ccc([N+](=O)[O-])cc2)s1)C(F)(F)F (stereo not given),3.16 µM (active)
19,Cn1c(=O)oc2cc(S(=O)(=O)NCCC(=O)NCc3ccc(F)cc3)ccc21,12.6 µM (active)
20,Cc1sc(N/N=C/c2cccnc2)nc1-c1ccccc1,12.6 µM (active)
21,O=C(/C=C/Sc1ncn[nH]1)c1ccc(Cl)cc1,12.6 µM (active)
22,O=C(NCc1cccnc1)c1ccc(NS(=O)(=O)c2ccccc2)cc1,7.08 µM (active)

row,SMILES,Potency
1,CC(=O)/C=C/c1ccccc1Oc1c(F)c(F)nc(F)c1F,3.16 µM (active)
2,COc1ccc(NC(=S)N2CCC(Cc3ccccc3)CC2)cc1OC,12.6 µM (active)
3,COc1ccccc1Nc1nnc(SCc2cc(=O)n3ccsc3n2)s1,4.47 µM (active)
4,Cc1nn2c(Nc3ccccc3)c3c(nc2c1-c1ccccc1)CCC3,14.1 µM (active)
5,Cc1ccsc1/C=N/NC(=O)c1nnn(-c2nonc2N)c1-c1ccc2c(c1)OCO2,0.891 µM (active)
6,COc1ccccc1CNC(=O)CN1C(=O)NC(c2ccccc2)(c2ccc(C)c(C)c2)C1=O (stereo not given),12.6 µM (active)
7,CSC1=NC(C)(C)C=C(/C=C/c2c(Cl)cccc2Cl)N1,10 µM (active)
8,Cc1c(O)ccc2c(CN(C)Cc3ccccc3)cc(=O)oc12,12.6 µM (active)
9,COC(=O)COc1ccc(S(=O)(=O)NCCC2=CCCCC2)cc1Cl,inactive
10,O=C(NC1CCCN(Cc2ccc(Cl)cc2)C1)c1cnc2ccccn2c1=O (stereo not given),11.2 µM (active)
11,CC(=O)N1CCN(S(=O)(=O)c2cccc(C(=O)NCCC3=CCCCC3)c2)CC1,12.6 µM (active)
12,Clc1ccc(-c2c[n+](Cc3ccc(Br)cc3)c3n2CCCCC3)cc1,0.0251 µM (active)
13,Cc1cc(Cl)cc(C)c1OCCn1ccnc1,11.2 µM (active)
14,CN1/C(=C\C(=O)CSc2cccc[n+]2[O-])C(C)(C)c2ccccc21,15.8 µM (active)
15,CCOC(=O)c1ccc(Nc2nc(=O)c3cccnc3s2)cc1,inactive
16,CCN(CC)C(=O)COc1coc(CN2CCN(c3cccc(Cl)c3)CC2)cc1=O,4.47 µM (active)
17,OC(c1ccccc1)(c1ccccc1)C1CCN(C(=S)NCCc2ccccc2)CC1,5.01 µM (active)
18,CC(=O)Nc1nc2ccccc2n1Cc1ccc(C)cc1,5.62 µM (active)
19,COc1ccc(/C=C2\CCC/C(=C\C=N\N(C)C)C2=O)cc1,12.6 µM (active)
20,CCOC(=O)c1c(NC(=S)N2CCCCC2)sc2c1CCN(C(=O)OCC)C2,3.98 µM (active)
21,CCCc1c(C)c2cccc(C)c2[nH]c1=O,inactive
22,O=C(N/N=C/C(Cl)=C\c1ccccc1)c1cccs1,4.47 µM (active)

row,SMILES,Potency
1,Cc1ccc(-n2cc(CN3CCC(CO)(Cc4cccc(C(F)(F)F)c4)CC3)cn2)cc1,7.94 µM (active)
2,O=C(NNc1c2ccccc2nc2ccccc12)C(O)c1ccccc1 (stereo not given),10 µM (active)
3,COC(=O)c1ccc(NC(=O)c2cccc(NC(=O)c3ccccc3)c2)cc1,7.94 µM (active)
4,CC(C)=N/N=C1/NC(=O)C(Cc2ccccc2)S1 (stereo not given),7.94 µM (active)
5,COc1ccc2nc3sc(C(=O)NCCN4CCc5ccccc5C4)cc3cc2c1,2.24 µM (active)
6,COc1cccc(CNC(=O)c2cc3oc4ccccc4c3n2C)c1OC,inactive
7,CCOc1ccc(C2NC(=S)NC3=C2CCc2ccccc23)cc1 (stereo not given),14.1 µM (active)
8,COc1cccc(C(=O)/C=C/c2ccc(OCC#N)c(OC)c2)c1,3.98 µM (active)
9,CCCCCCCn1c(=O)c(C(=O)OC)c(N)c2ccccc21,6.31 µM (active)
10,COc1ccc(S(=O)(=O)Nc2cccc(-c3ccc(N4CCCCCC4)nn3)c2)c(OC)c1,11.2 µM (active)
11,O=C(O)c1ccc(/C=N/NC(=O)c2ccc3c(c2)OCCO3)cc1,inactive
12,O=C(Cn1c(=O)oc2ccc(Cl)cc21)NC1CCCCC1,10 µM (active)
13,Cc1cc(C)c(NC(=O)c2cccc3c2C(=O)N(C2CCCCC2)C3)c(C)c1,7.94 µM (active)
14,C[C@H](NC(=O)c1nc[nH]c1C(=O)N[C@H](C)c1ccccc1)C(=O)OCc1ccccc1,inactive
15,COc1ccc(CCN2CCCn3c2nc2c3c(=O)n(Cc3ccccc3F)c(=O)n2C)cc1OC,2.24 µM (active)
16,Cc1oc(/C=N/NS(=O)(=O)c2ccccc2)cc1Br,inactive
17,O=C(Cc1n[nH]c(=O)c2ccccc12)OCc1c(Cl)cccc1Cl,inactive
18,COc1cccc(COC(=O)C2CC(=O)N(Cc3ccco3)C2)c1OC (stereo not given),inactive
19,CC(=O)/C(C#N)=C1\NC(=O)C(Cc2ccc(C)c(Cl)c2)S1 (stereo not given),12.6 µM (active)
